The results in this text go back to ChEMBL document CHEMBL1961873, “Compounds: GSK PKIS; Assays: Nanosyn kinase panel” (2012).

Experiment [1] concerns the target Death-associated protein kinase 1 (Homo sapiens) (UniProt P53355). The settings on record: at 1 µM.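 Further: each value is a mean inhibition figure.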
In experiment [2] the target is T1, Serine/threonine-protein kinase DCLK2 (Homo sapiens) (UniProt Q8N568).
T1 sequence (whole entry): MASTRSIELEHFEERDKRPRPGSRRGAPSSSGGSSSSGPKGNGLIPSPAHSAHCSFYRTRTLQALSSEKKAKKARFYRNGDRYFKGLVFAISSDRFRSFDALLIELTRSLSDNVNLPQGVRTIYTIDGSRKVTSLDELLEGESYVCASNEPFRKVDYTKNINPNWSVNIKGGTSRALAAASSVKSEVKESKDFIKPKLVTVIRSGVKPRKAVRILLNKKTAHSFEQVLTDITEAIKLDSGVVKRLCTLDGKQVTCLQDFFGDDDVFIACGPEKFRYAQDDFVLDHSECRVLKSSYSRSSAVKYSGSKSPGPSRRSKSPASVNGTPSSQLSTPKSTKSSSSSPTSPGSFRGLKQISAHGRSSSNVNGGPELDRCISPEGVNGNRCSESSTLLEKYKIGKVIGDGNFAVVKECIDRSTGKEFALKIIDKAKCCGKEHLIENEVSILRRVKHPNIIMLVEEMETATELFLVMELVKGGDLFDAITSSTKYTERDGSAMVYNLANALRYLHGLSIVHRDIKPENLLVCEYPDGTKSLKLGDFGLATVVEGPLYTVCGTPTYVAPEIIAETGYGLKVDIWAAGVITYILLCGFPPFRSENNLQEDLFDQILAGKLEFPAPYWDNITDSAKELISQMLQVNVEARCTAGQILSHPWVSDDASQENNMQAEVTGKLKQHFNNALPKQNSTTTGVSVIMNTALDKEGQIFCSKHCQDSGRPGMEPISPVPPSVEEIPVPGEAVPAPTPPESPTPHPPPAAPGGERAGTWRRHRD
Conditions: at 0.1 µM.

Experiment [3] addresses T1, Serine/threonine-protein kinase DCLK2 (Homo sapiens). The settings on record: at 1 µM.
For experiment [4], the target named is MAP kinase-activated protein kinase 2 (Homo sapiens) (UniProt P49137). The settings on record: at 0.1 µM.
Chain of MAP kinase-activated protein kinase 2 (Homo sapiens) (P49137 whole entry, looked up): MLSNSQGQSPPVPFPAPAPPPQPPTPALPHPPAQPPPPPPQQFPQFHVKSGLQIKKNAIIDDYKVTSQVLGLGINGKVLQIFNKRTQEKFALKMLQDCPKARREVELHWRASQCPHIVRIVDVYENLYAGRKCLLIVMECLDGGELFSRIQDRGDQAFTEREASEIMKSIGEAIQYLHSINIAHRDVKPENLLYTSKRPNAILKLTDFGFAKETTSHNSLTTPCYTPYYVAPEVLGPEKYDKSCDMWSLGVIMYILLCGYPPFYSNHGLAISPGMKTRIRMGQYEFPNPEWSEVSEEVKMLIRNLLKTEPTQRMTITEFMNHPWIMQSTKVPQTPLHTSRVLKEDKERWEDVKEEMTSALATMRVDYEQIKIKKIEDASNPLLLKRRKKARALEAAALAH
Experiment [5] shares this target. Conditions: at 1 µM.
Experiment [6] concerns the target MAP kinase-activated protein kinase 3 (Homo sapiens) (UniProt Q16644). Conditions: at 0.1 µM.
Experiment [7] has the same target. The settings on record: at 1 µM.
The target in experiment [8] is Serine/threonine-protein kinase MARK1 (Homo sapiens) (UniProt Q9P0L2). The settings on record: at 0.1 µM.
Chain of Serine/threonine-protein kinase MARK1 (Homo sapiens) (Q9P0L2 whole entry, looked up): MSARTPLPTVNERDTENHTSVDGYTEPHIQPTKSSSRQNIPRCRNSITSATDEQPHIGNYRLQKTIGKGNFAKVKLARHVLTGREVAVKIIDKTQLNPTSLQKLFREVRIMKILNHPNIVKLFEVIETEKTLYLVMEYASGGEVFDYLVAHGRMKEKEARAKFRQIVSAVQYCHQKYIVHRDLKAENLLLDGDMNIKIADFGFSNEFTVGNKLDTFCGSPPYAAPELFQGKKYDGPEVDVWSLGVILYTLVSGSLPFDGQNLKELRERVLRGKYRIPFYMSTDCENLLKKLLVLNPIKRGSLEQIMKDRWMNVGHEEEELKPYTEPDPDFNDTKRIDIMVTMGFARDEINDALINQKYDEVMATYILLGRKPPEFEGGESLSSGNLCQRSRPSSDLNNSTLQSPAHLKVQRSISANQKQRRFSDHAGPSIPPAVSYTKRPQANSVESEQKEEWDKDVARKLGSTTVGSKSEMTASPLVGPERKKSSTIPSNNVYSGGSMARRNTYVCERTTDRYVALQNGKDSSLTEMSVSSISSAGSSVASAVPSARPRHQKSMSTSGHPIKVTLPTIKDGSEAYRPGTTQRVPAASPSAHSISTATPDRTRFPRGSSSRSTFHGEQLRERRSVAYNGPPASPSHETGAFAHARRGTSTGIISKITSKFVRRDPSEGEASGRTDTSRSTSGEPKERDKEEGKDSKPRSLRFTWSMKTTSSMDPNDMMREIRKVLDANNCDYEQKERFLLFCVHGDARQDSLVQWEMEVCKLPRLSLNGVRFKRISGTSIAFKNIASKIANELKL
Experiment [9] shares this target. Conditions: at 1 µM.
Experiment [10] addresses MAP/microtubule affinity-regulating kinase 3 (Homo sapiens) (UniProt P27448). Conditions: at 0.1 µM.
For experiment [11] the target is unchanged. The settings on record: at 1 µM.
The target in experiment [12] is T2, MAP/microtubule affinity-regulating kinase 4 (Homo sapiens) (UniProt Q96L34).
T2 sequence (whole entry): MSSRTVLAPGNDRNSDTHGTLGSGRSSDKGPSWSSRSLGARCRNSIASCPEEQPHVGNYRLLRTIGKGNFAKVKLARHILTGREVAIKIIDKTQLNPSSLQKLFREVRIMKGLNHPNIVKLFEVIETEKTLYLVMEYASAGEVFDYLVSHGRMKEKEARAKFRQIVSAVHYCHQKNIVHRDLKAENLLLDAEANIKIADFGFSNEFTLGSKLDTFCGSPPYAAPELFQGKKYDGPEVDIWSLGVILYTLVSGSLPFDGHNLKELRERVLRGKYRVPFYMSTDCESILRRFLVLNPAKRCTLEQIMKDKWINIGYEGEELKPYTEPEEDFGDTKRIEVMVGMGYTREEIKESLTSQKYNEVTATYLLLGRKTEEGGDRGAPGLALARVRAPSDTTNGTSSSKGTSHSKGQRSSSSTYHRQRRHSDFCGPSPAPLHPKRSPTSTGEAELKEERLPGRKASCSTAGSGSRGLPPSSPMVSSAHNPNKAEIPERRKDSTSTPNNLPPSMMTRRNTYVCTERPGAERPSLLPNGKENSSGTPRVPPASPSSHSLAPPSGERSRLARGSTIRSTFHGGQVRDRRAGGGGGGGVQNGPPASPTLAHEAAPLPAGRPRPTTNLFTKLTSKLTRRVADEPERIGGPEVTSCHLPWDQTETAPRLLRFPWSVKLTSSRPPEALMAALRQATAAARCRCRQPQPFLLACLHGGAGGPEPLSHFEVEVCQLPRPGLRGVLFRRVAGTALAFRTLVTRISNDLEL
Conditions: at 0.1 µM.

For experiment [13], the target named is T2, MAP/microtubule affinity-regulating kinase 4 (Homo sapiens). The settings on record: at 1 µM.
The target of experiment [14] is Maternal embryonic leucine zipper kinase (Homo sapiens) (UniProt Q14680). Conditions: at 0.1 µM.
Chain of Maternal embryonic leucine zipper kinase (Homo sapiens) (Q14680 whole entry, looked up): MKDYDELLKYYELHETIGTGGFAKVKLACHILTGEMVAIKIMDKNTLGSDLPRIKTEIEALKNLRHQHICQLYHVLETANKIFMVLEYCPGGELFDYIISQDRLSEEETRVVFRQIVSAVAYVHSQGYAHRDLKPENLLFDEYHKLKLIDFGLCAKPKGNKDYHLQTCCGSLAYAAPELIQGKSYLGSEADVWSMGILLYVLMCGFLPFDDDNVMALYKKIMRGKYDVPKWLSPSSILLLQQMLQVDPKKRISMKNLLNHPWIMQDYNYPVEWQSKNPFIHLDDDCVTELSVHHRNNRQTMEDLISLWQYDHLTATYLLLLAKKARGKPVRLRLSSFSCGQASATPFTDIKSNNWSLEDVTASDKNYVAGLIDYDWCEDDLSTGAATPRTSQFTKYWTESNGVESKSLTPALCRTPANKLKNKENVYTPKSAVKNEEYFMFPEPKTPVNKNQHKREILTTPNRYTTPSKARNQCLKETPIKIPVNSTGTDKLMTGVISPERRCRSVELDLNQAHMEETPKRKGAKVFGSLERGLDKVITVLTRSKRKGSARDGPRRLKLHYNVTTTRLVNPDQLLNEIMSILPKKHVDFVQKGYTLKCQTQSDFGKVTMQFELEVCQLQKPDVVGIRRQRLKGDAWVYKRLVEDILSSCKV
Experiment [15] has the same target. The settings on record: at 1 µM.
In experiment [16] the target is MAP kinase-interacting serine/threonine-protein kinase 1 (Homo sapiens) (UniProt Q9BUB5). The settings on record: at 0.1 µM.
Chain of MAP kinase-interacting serine/threonine-protein kinase 1 (Homo sapiens) (Q9BUB5 whole entry, looked up): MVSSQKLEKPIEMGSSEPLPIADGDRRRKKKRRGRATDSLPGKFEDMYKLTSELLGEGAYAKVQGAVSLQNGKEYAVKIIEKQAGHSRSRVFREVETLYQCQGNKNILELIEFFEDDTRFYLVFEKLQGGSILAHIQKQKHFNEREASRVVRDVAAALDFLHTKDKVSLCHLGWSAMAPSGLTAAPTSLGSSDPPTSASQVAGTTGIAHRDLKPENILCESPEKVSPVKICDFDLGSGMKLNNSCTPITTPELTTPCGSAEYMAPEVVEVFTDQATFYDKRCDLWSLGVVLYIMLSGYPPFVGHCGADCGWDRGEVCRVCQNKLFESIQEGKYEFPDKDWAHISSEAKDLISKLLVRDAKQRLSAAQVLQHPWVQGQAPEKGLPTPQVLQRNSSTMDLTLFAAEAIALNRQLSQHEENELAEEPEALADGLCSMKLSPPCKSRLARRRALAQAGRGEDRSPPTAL
Experiment [17] shares this target. The settings on record: at 1 µM.
Experiment [18] addresses MAP kinase-interacting serine/threonine-protein kinase 2 (Homo sapiens) (UniProt Q9HBH9). The settings on record: at 0.1 µM.
Experiment [19] shares this target. Conditions: at 1 µM.
In experiment [20] the target is Serine/threonine-protein kinase MARK2 (Homo sapiens) (UniProt Q7KZI7). The settings on record: at 0.1 µM.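 Further: mean percent inhibition of PAR-1Balpha kinase activity, reported from the GSK PKIS screen.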

Chain of Death-associated protein kinase 1 (Homo sapiens) (P53355 whole entry, looked up): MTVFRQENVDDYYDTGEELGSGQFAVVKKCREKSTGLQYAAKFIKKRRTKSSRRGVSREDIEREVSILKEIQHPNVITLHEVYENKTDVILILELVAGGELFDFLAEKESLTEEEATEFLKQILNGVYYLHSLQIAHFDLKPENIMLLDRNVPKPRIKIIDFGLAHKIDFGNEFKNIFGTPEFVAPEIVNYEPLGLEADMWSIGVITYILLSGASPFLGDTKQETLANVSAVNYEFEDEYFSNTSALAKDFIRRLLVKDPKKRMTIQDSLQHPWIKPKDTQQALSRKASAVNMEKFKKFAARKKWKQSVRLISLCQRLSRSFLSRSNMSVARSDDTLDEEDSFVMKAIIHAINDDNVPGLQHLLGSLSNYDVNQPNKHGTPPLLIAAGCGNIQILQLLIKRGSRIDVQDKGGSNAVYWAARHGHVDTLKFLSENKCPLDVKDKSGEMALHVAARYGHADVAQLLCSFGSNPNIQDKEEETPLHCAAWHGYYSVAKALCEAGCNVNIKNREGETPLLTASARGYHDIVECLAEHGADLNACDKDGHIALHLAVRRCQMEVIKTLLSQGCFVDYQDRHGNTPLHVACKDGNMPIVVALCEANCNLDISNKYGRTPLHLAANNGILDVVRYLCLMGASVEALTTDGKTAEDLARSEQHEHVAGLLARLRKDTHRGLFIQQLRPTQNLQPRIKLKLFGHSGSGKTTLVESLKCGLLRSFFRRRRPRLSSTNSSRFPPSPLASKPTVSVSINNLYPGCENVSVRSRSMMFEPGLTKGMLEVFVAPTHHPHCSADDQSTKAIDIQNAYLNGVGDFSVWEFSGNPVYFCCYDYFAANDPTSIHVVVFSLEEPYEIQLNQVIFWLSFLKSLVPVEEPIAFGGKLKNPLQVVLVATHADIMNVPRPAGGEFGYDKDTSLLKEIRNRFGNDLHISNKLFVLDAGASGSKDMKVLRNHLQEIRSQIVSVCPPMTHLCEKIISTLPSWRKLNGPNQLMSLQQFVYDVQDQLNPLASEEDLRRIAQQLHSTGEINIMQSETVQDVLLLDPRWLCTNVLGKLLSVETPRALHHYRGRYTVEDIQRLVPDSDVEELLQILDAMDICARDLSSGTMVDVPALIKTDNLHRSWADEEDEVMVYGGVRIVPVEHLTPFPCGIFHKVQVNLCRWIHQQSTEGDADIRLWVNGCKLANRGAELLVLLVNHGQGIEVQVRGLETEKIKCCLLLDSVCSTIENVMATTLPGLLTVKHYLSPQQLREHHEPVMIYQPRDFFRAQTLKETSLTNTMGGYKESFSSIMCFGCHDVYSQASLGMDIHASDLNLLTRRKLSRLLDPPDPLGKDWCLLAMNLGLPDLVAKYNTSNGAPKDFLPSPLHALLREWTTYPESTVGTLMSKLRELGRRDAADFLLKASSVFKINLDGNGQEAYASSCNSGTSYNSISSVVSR
Chain of MAP/microtubule affinity-regulating kinase 3 (Homo sapiens) (P27448 whole entry, looked up): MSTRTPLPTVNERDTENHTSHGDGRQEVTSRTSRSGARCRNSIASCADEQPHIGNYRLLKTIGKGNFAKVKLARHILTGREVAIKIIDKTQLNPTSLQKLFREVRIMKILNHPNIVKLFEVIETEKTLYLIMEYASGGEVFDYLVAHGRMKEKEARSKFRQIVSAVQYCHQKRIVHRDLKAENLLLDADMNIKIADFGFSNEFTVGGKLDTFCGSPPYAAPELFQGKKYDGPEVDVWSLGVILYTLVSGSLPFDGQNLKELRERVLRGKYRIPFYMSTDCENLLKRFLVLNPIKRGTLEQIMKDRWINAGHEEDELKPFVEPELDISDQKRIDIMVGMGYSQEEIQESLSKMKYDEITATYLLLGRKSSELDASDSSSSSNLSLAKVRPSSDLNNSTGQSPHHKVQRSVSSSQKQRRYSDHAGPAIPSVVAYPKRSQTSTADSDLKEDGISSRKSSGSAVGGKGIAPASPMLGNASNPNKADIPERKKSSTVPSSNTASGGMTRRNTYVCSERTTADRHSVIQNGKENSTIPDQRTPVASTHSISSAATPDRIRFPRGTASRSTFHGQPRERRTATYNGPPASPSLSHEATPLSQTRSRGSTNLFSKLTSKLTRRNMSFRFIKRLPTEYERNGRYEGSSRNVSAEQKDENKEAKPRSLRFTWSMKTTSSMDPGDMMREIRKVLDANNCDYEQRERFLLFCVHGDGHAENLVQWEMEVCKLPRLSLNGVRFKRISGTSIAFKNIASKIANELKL
Chain of MAP kinase-interacting serine/threonine-protein kinase 2 (Homo sapiens) (Q9HBH9 whole entry, looked up): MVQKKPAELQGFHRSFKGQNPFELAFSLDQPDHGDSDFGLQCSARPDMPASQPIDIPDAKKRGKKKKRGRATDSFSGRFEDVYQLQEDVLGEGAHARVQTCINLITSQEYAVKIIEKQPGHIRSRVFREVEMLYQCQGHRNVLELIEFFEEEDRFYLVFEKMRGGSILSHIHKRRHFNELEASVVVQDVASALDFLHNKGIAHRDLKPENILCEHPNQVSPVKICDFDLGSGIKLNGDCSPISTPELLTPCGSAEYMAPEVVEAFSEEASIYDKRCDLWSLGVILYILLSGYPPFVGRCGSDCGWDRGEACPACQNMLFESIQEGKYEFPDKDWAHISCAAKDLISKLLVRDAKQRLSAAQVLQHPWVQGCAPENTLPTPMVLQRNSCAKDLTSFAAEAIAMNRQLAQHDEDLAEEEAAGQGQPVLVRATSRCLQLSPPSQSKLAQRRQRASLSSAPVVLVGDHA

Usually inhibition stands for the drop in the measured response relative to a control, in per cent. For `COc1cccc(-n2ncc3c(N/N=C/c4ccncc4)ncnc32)c1`, the inhibition amounted to 4.53% in experiment [1]; 2.42% in experiment [2]; 1.8% in experiment [3]; 2.5% in [4]; 1.87% in [5]; 3.62% in experiment [6]. Also, the inhibition in experiment [7] is 4.56%; in experiment [8], 4.99%; in experiment [9], 9.17%; in [10], 5.75%; in experiment [11] it was 7.7%; in experiment [12] it was 1.15%. Moreover, the inhibition in [13] worked out at 5.01%; in [14], 2.47%; in experiment [15], 6.51%; in experiment [16] it was 23.2%; in experiment [17] it was 70.4%; in experiment [18] it was 15.2%. Further, the results for the inhibition in experiment [19] and in [20] were 59.2% and 1.24%, respectively.

Turning to `CCn1c(-c2nonc2N)nc2c(C#CC(C)(C)O)nc(O[C@@H](CN)c3ccccc3)cc21`, the inhibition in [1] is 2.31%; in experiment [2] it was 6.73%; in experiment [3], 18.5%; in experiment [4], -0.97%; in experiment [5], -1%; in [6], -3.02%. Besides, the inhibition in experiment [7] is -0.47%; in experiment [8], 77.2%; in [9], 93.1%; in [10] it was 83.3%; in [11], 101%; in experiment [12], 74.5%. The inhibition in [13] was found to be 90.7%; in experiment [14] it was 42.2%; in experiment [15] it was 90.4%; in experiment [16] it was 0.51%; in [17], 6.37%; in experiment [18], 5.3%. Also, the results for the inhibition in experiment [19] and in experiment [20] were 33.1% and 63.9%, respectively.

`NC(=O)c1sc(-n2cnc3cc(C(F)(F)F)ccc32)cc1OCc1ccccc1Br`: the inhibition in experiment [1] was 0%; in experiment [2] it was -1.23%; in experiment [3], 2.52%; in experiment [4], 0.61%; in [5], 0.42%; in [6], 1.71%. Further, the inhibition was -0.9% in experiment [7]; 1.79% in experiment [8]; 1.6% in experiment [9]; 1.11% in experiment [10]; 0.82% in experiment [11]; 2.12% in experiment [12]. The inhibition came out at 1.92% in [13]; 4.69% in [14]; 0.55% in experiment [15]; 1.99% in experiment [16]; 2.87% in [17]; 1.3% in experiment [18]. In addition, the figures for the inhibition in experiment [19] and in experiment [20] were 2.88% and -0.02%, respectively.

For the compound `COc1cc(C=NNc2ncnc3c2cnn3Cc2ccccc2)ccc1O`, the inhibition in experiment [1] was -3.68%; in experiment [2], -3.6%; in experiment [3], -3.02%; in experiment [4] it was -2.2%; in [5] it was -2.27%; in [6], -2.35%. Besides, the inhibition in experiment [7] was -1.92%; in [8] it was -0.6%; in experiment [9], 1.36%; in experiment [10], 0.53%; in [11], 4.6%; in experiment [12] it was 1.11%. Besides, the inhibition in experiment [13] is 3.25%; in experiment [14] it was 13.2%; in experiment [15], 47.1%; in experiment [16], -2.04%; in experiment [17] it was 0.25%; in [18], -0.35%. Further, the inhibition in experiment [19] amounted to 1.29%; in experiment [20] it was 1.79%.

As to `CCn1c(-c2nonc2N)nc2c(C#CCN)ncc(OCCCN)c21`, the inhibition is -3.38% in experiment [1]; -0.93% in experiment [2]; -0.65% in experiment [3]; -0.73% in experiment [4]; -0.87% in [5]; -1.07% in [6]. The inhibition was -0.66% in experiment [7]; 4.42% in [8]; 11% in experiment [9]; 6.58% in experiment [10]; 11.4% in [11]; 3.8% in [12]. The inhibition in [13] was 6.19%; in [14] it was -1.84%; in experiment [15], 16%; in experiment [16], -0.19%; in experiment [17], 7.05%; in experiment [18], 5.13%. In addition, the inhibition in experiment [19] turned out to be 10.2%; in experiment [20], 7.01%.

Consider `CCn1c(-c2nonc2N)nc2c(C#CC(C)(C)O)ncc(OC[C@@H]3CCCN3)c21`, for which the inhibition is 0.89% in experiment [1]; -1.55% in [2]; 2.93% in [3]; -0.56% in experiment [4]; -0.71% in experiment [5]; -0.39% in experiment [6]. Moreover, the inhibition in experiment [7] is -0.82%; in experiment [8], 13.8%; in [9] it was 61.1%; in experiment [10] it was 14.9%; in experiment [11], 67.9%; in experiment [12], 11.6%. Also, the inhibition in experiment [13] stood at 55.2%; in experiment [14] it was 1.75%; in [15], 18.4%; in experiment [16], 1.39%; in [17], 1.82%; in [18] it was 0.48%. For the same compound, the inhibition in [19] is -0.07%; in experiment [20], 12.9%.

On to `Fc1ccc(-c2ncn(C3CCNCC3)c2-c2ccnc(Oc3ccccc3)n2)cc1`, for which the inhibition in experiment [1] is -1.87%; in experiment [2], -4.56%; in experiment [3], -2.43%; in [4], 0.07%; in experiment [5] it was -0.82%; in [6], 31.3%. The inhibition in experiment [7] was 33.4%; in experiment [8] it was 0.45%; in experiment [9], 0.99%; in experiment [10], 0.57%; in experiment [11], -0.46%; in [12] it was 1.68%. The inhibition in experiment [13] amounted to 1.42%; in experiment [14], 3.76%; in experiment [15], 4.43%; in experiment [16], 1.38%; in experiment [17], 2.07%; in experiment [18] it was 1.12%. The figures for the inhibition in experiment [19] and in experiment [20] were 0.76% and -1.21%, respectively.
